Target: SYT2
Assay: pooled miR-30 sensor sort-seq; sequence = guide strand
Conditions: shRNA

Row | Sequence | sensor-assay potency score (higher = more potent)
1 | TTTATCTCATTGAATAACTTCT | -0.172
2 | TTTCTGAATCTGCTCGAAGGGG | -0.751
3 | TTTGGTCTCATATTTCTTCTTC | 0.677
4 | TACCTGGACTTTCTGAATCTGC | -0.968
5 | TATCTCATTGAATAACTTCTCC | -0.214
6 | TTTGGCAAACATGTCCTCCTGA | 0.92
7 | TTGGCCAGCATGTCGGACCAGT | -0.931
8 | TCTCATTGAATAACTTCTCCTT | -0.0548
9 | TTGAATAACTTCTCCTTCAGTT | 0.105
10 | TTGACATAAGGGTCTGAGGTGC | -0.653
11 | TATTTCTTCTTCTTGTCAGGAA | 0.447

Target: SYTL1
Assay: as above
Conditions: shRNA

Row | Sequence | sensor-assay potency score (higher = more potent)
12 | TCGCACAACCCTTGTACGCTGG | -0.836
13 | TTCCTGCGCATAGACGCTCGGA | -0.515
14 | TTATCCGGGAGGAGGTAGCTTT | -1.36
15 | TTCACCGCCGTCTTGCGCTTGC | -0.681
16 | TTCTTCACCGCCGTCTTGCGCT | -1.02
17 | TGAGGTCCAACAGTCCTTCAGT | -0.459
18 | TAGACGCTCGGACAAGGTCAGA | -1.39
19 | TTGAACACAGGGCTGAGGCTGC | 0.21
20 | TTGTACGTAAGTGTCCAGGGAT | 0.203
21 | TTCTCTTTCACAGCAGCCTCAG | -1.16
22 | TTGACGTAGGGGTCCGAGCGGC | -0.281
23 | TTTCACAGCAGCCTCAGCCTCC | -0.778

Reference: the OligoGym collection
